Screens: PubChem, Sanford-Burnham Center for Chemical Genomics
tim10-1 inh – tim10-1 yeast growth inhibition. actives 2.2% (n = 330,000). inhibition, % at 20 µM. S. cerevisiae tim10-1 ts strain growth, BacTiter-Glo, 24 h. AID 463190;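 active = inhibition of at least 40%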;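 also: mutant grown at 25 °C; 0% = DMSO wells with yeast and 100% = wells holding no yeast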
TIM10 inh – growth inhibitors of TIM10 yeast strain | actives 1.4% (n = 330,000) | S. cerevisiae TIM10 strain growth, BacTiter-Glo luminescence, 24 h | inhibition, % at 10 µM;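 active = inhibition of 40% or more at the single tested concentration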;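 also: wild-type TIM10 isogenic control strain grown at permissive 25 °C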
NALP3 yeast inh – blocks the NALP3 inflammasome reconstituted in yeast; AID 2825; actives 0.39% (n = 330,000); inhibition, % at 10 µM; Yeast reconstituted NLRP3/ASC/caspase-1, beta-gal luminescence, 24 h;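 active = inhibition of 50% or more; inactive = inhibition below 50%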;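 also: plate controls were induced DMSO wells for no effect and uninduced yeast grown without galactose for full effect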
tim23-1 inh – tim23-1 yeast growth inhibition | S. cerevisiae tim23-1 growth, BacTiter-Glo luminescence, 24 h | inhibition, % at 20 µM | actives 1.3% (n = 330,000) | AID 463212;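 active = growth inhibition of the mutant yeast at or above 50%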;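 also: temperature-sensitive mutant grown at 25 °C; plate controls were DMSO-treated mutant yeast for no effect and medium wells lacking yeast for full effect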
NALP1 inh – blocks the NALP1 inflammasome reconstituted in yeast | S. cerevisiae NALP1/ASC/caspase-1 growth, X-gal OD620, 72 h | inhibition, % at 10 µM | actives 0.61% (n = 280,000); in the data active = inhibition mostly above about 24%, no sharp cut-off; inactive = mostly below about 32%
tim10-1 conf – tim10-1 yeast growth inhibition, confirmed. shares compounds with tim10-1 inh. S. cerevisiae tim10-1 ts strain growth, BacTiter-Glo, 24 h. inhibition, % at 20 µM. actives 56% (n = 7,400);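 active = inhibition of yeast growth at or above a set limit in either of two repeat tests at 20 µM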;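 also: tim10-1 mutant grown at permissive 25 °C to find synthetic lethal compounds; 0% = DMSO yeast wells and 100% = medium wells without yeast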
An asterisk follows results filed as active; / = no result given. Compounds with a hit are over-represented: about 4.1% of the library has one in this group of screens.

SMILES	tim10-1 inh	TIM10 inh	NALP3 yeast inh	tim23-1 inh	NALP1 inh	tim10-1 conf
Cc1c(Cl)cccc1NC(=O)c1ncn[nH]1	-5	-2	-1	4	/	/
O=C(Nc1ccccc1-c1ccccc1)NC1CC2CCCC(C1)N2CCc1ccccc1 (stereo not given)	8	17	0	7	12	/
CCC(C)NC(=S)N(Cc1cc2cc(C)ccc2n2nnnc12)CC(C)(C)NC(C)C (stereo not given)	7	10	14	4	-13	/
O=C(NN1C(=O)/C(=C/c2ccc(O)cc2)SC1=S)c1cccc(O)c1	6	5	40	6	5	/
COc1cc(NC(=S)Nc2cccc(Cl)c2Cl)c(OC)cc1Cl	42*	35	18	37	-16	25
Cc1ccc(S(=O)(=O)N2CCC(C(=O)Nc3ccc(N4CCOCC4)cc3)CC2)cc1C	-11	-10	14	-9	/	/
Cn1nc(C(F)(F)F)c(C(=O)Nc2ccc(F)cc2F)c1Sc1cccc(Cl)c1	44*	17	-9	27	18	34*
Cc1cccn2cc(CCNC(=O)Cc3cccs3)nc12	2	-14	2	-12	-6	/
COc1ccc(CNC(=O)c2cc(-c3ccncc3)nc3c(C)cc(C)cc23)cc1OC	10	-3	-4	15	22	/
CCOC(=O)C1CCCN(C(=O)c2ccc(Cl)c(S(=O)(=O)N3CCCCCC3)c2)C1 (stereo not given)	23	-9	14	26	-5	/
c1coc(C2Nc3cccc4cccc(c34)N2)c1	41*	38	12	45	5	35*
CCc1nnc(NC(=O)CSc2nnc(C(C)NC(=O)c3ccccc3)n2C)s1 (stereo not given)	3	14	17	6	6	/
Cc1ccc(S(=O)(=O)CCc2nnc(NC(=O)c3ccccn3)s2)cc1	44*	8	5	19	-2	29
O=[N+]([O-])c1cccc(-c2nn(-c3ccccc3)cc2CO)c1	40*	0	16	42	9	41*
CNc1sc(C(=O)c2cccs2)c(N)c1-c1nc2ccccc2s1	48*	31	44	45	-17	48*
CCN1C(=O)C2(C(C#N)=C(N)Oc3c2c(C)nn3-c2ccccc2)c2ccccc21 (stereo not given)	64*	33	0	39	11	62*
COc1ccc2sc(-c3ccc(S(C)(=O)=O)cc3)c(C#CCO)c2c1	43*	15	17	47	/	41*
COc1ccc(-c2cc3nc(-c4ccccc4)cc(N4CCC(O)CC4)n3n2)cc1	40*	33	24	49	-3	24
CCOc1ccc(OCC)c(NC(=O)Cn2c(C)nc3ccccc3c2=O)c1	12	-1	23	10	2	/
CC(=O)Oc1ccc(-c2nc(-c3cccnc3)no2)cc1	43*	33	34	42	9	49*
COc1ccc(CSCC(=O)Nc2ccc(S(=O)(=O)N3CCCCCC3)cc2)cc1	42*	24	15	39	43	29
CCOC(=O)c1ccc(NC(=O)CCc2nc(-c3ccccc3Cl)no2)cc1	41*	34	19	30	/	29*
CN(C)c1nc(OCCNC(=O)Nc2ccccc2)nc(N2CCCCC2)n1	40*	16	1	21	7	18
Cc1cc(NC(=O)c2oc3ccccc3c2C)ccc1-n1cnnn1	42*	35	28	38	8	-3
CCc1cc2c(=O)nc3n(c2s1)Cc1ccccc1/C3=C(/O)c1ccc(F)cc1	44*	19	18	43	13	35*
SMILES	tim10-1 inh	TIM10 inh	NALP3 yeast inh	tim23-1 inh	NALP1 inh	tim10-1 conf
CCSc1nncn1/N=C/c1ccc(OC)c(OC)c1	-4	-11	0	-5	/	/
Cc1ccc(-c2ccc(/C=N/NC(N)=S)o2)cc1	42*	26	37	14	-7	12
COc1cc(Cl)c(C)cc1NC(=O)c1cccc(OC)c1OC	41*	16	18	26	6	15
O=C(N/C(=C/c1cccc([N+](=O)[O-])c1)C(=O)N1CCOCC1)c1ccc(Br)cc1	9	7	10	4	30	/
c1cncc(-c2noc(-c3cccc4ccccc34)n2)c1	31	23	-11	16	-17	/
CCOC(=O)CC1COCCN1Cc1cn[nH]c1-c1cc(OC)c(OC)c(OC)c1 (stereo not given)	6	-17	-3	-6	/	/
O=C(CCl)Nc1ccc(Oc2cnc3ccccc3n2)cc1	29	23	29	49	10	/
